system: STK35; conditions: concentration: 1 μM, replicates: in singlicate; n = 1
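Note: KINOMEscan kinase panel screen.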

Point of comparison: `Cn1cc(-c2ccc3c(c2)CCN3C(=O)Cc2cccc(F)c2)c2c(N)ncnc21` [GSK2603358], “%Inh” value 0%. Against it:
- CN(c1ccc(NC(=O)Nc2cc(C(F)(F)F)ccc2F)cc1)c1ccnc(Nc2ccc(S(N)(=O)=O)cc2)n1 [GW809893] — higher, 10%
- Nc1ncnc2c1nc(-c1ccccc1)n2-c1ccccc1 [SKF-97293] — the same, 0%
- CN1CCN(CCCNc2nccc(-c3c(-c4ccc(F)cc4)nn4cc(C(F)(F)F)ccc34)n2)CC1 [GW621581] — higher, 60%
- O=C(Nc1cccc(-c2nn3ccccc3c2-c2ccnc(Nc3cccc(C(F)(F)F)c3)n2)c1)c1c(F)cccc1F [GSK292658] — higher, 20%
- COc1cc(Nc2nccc(N3CCC(NC(=O)Nc4cccc(C(C)=O)c4)C3)n2)cc(OC)c1OC (stereo not shown) [GSK1379753] — the same, 0%
- Cl.Cl.NCC(C(=O)Nc1cc(Br)c(-c2ccnc3[nH]ccc23)s1)c1ccccc1 (stereo not shown) [GSK1269851] — the same, 0%
- COc1ccc(Nc2nccc(NCCNC(=O)c3cc4ccccc4s3)n2)cc1 [GSK1379896] — the same, 0%
- Cc1ccc(F)c(C(=O)Nc2cccc(-c3nn4ccccc4c3-c3ccnc(Nc4cccc(F)c4)n3)c2)c1F [GSK361061] — higher, 33%
- Cl.Cl.NCC(NC(=O)c1cc(-c2ccccc2)c(-c2ccnc3[nH]ccc23)s1)c1ccccc1 (stereo not shown) [GSK1321561] — the same, 0%
- Cc1cccc(Nc2nc(N[C@H]3CCNC3)ncc2C(N)=O)c1.Cl [GSK2197149] — higher, 1%
- COc1cccc(C2=C(Nc3ccc(Cl)c(C(=O)O)c3)C(=O)NC2=O)c1 [SB-390769] — the same, 0%
- O=C(Nc1cccc(-c2nn3ccccc3c2-c2ccnc(Nc3cccc(F)c3)n2)c1)c1c(F)ccc(F)c1Cl [GSK357952] — higher, 27%
- COc1cccc(NC(=O)NC2CCN(c3ccnc(Nc4cc(OC)c(OC)c(OC)c4)n3)C2)c1 (stereo not shown) [GSK1379763] — higher, 3%
- O=c1[nH]cc(-c2ccc(N3CCOCC3)cc2)c2sc(-c3cn[nH]c3)cc12 [GSK2276055] — the same, 0%
- CC(C)(C)c1ccc2nccc(Nc3cccc(O)c3)c2c1 [GW856795] — the same, 0%
- COc1ccc(Nc2nccc(N3CCC(NC(=O)Nc4cccc(OC)c4)C3)n2)cc1 (stereo not shown) [GSK1379742] — higher, 2%
- CCS(=O)(=O)c1ccc(OC)c(Nc2nccc(-c3c(-c4cccc(NC(=O)c5c(F)cccc5F)c4)nn4ncccc34)n2)c1 [GSK326180] — the same, 0%
- CC(C)c1nc(-c2cccc(NS(=O)(=O)c3c(F)cccc3F)c2F)c(-c2ccnc(Nc3ccc(N4CCOCC4)nc3)n2)s1 [GSK2008607] — higher, 36%
- Fc1ccc(-c2ncn(C3CCNCC3)c2-c2ccnc(Oc3ccc(-c4ccccc4)cc3)n2)cc1 [SB-245391] — the same, 0%
- O=C(Nc1n[nH]c2cc(-c3ccoc3)ccc12)C1CC1 [SB-738481] — higher, 5%
- Nc1ncc(-c2cccnc2)c2scc(-c3ccc4c(c3)CCN4C(=O)Cc3ccccc3)c12 [GSK683281] — the same, 0%
- Nc1ncc(-c2ccc3nccc(-c4ccncc4)c3c2)cc1S(=O)(=O)N1CCOCC1 [GSK1627798] — the same, 0%
- C[C@@H]1CC[C@@H](C(=O)Nc2ccccc2)CN1c1cc(-c2ccc3c(N)n[nH]c3c2)nc(N)n1 [GSK2286062] — the same, 0%
- Cc1ccc(C(=O)N2CC[C@@H](O)C2)cc1-n1c(C)cc(OCc2ccc(F)cc2F)c(Br)c1=O — the same, 0%
- CN1CCN(Cc2cccc(-c3ccc4c(Nc5ccc(Oc6ccccc6)cc5)ccnc4c3)c2)CC1 [GW578342] — higher, 70%
- CN(C)S(=O)(=O)c1cc(-c2ccc3nccc(-c4cccc(S(N)(=O)=O)c4)c3c2)cnc1N [GSK1669921] — higher, 8%
- COc1cc(Nc2nccc(-c3c(-c4cccc(NC(=O)c5c(F)cccc5F)c4)nn4ncccc34)n2)cc(OC)c1OC [GSK327238] — higher, 96.9%
- COCCOCCOc1cc2ncc3c4ccc(C#N)cc4[nH]c3c2cc1OC — higher, 18%
- Cc1ccc(C(=O)Nc2ccc(Nc3ccnc4cc(-c5nccs5)ccc34)cc2O)cc1.Cl [GW494702] — the same, 0%
- CC(=O)N1CCN(c2ccc(Nc3nccc(-c4sc(C(C)C)nc4-c4cccc(NS(=O)(=O)c5cccc(Cl)c5)c4)n3)cn2)CC1 [GSK1660437] — the same, 0%
- COc1cccc(C(=O)Nc2cccc(Oc3ccc4nc(NC(=O)C5CC5)cn4n3)c2)c1 — the same, 0%
- Cc1cccc(NC(=O)Nc2ccc(Oc3ncnc4ccn(C)c34)cc2)c1 — the same, 0%
- Cc1ccc(S(=O)(=O)Nc2ccc(Nc3nccc(Nc4cccc5[nH]ncc45)n3)cc2)cc1 [GSK581271] — higher, 55%
- O=C(Nc1ccccc1F)NC1CCN(c2ccnc(Nc3ccc(F)cc3)n2)CC1 [GSK1379800] — the same, 0%
- Nc1n[nH]c2cnc(-c3ccccc3)cc12 [SB-642124] — the same, 0%
- c1ccc(-c2n[nH]cc2Nc2ccnc3ccccc23)nc1 [GW694077] — the same, 0%
